Values without a mark were called inactive. Records with an inconclusive call do not appear. Calls of active or inactive are those of the source. Unless noted, calls come from the whole dose curve; as a rule, active = well fitted curve in the direction sought with a large enough effect in the repeat runs; inconclusive = weak or mixed curves; inactive = no such curve, though single readings can be large; an effect the other way counts as inactive or inconclusive.

Here are results for nine compounds from PubChem BioAssay (Tox21).

A short description of experiment [1]: qHTS assay to identify small molecule antagonists of the sonic hedgehog signaling (Shh) pathway (AID 1259369; calls by dose curve; note: nearly all actives have a fitted effect of over 45% in size; note: potency is the fitted concentration of half-maximal effect). In a few lines:
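NIH/3T3-derived Gli1-Luc reporter cells plated 4 h, dosed with compound, then stimulated with conditioned medium for 24 h at 37 C. Firefly luciferase luminescence read after 30 min with detection reagent at room temperature.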
In general terms: Quantitative high-throughput screening tests each substance at several concentrations.

The nature of experiment [2]: qHTS assay to identify small molecule agonists of the androgen receptor (AR) signaling pathway in the presence of an antagonist - cell viability counter screen (AID 1259379).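 Note: MDA-kb2 human breast cancer cells carrying an MMTV luciferase reporter; series mostly up to about 92 µM; nearly all actives have a fitted effect of over 25% in size.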 In a few lines:
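MDA-kb2 cells (MMTV-luciferase, AR/GR), 3,000/well, 5 h attachment, then 3.0 µM nilutamide (final) and compounds at 15 concentrations. Viability by CellTiter-Fluor fluorescence after 16 h at 37 °C, 0% CO2, in the reporter wells.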

Experiment [3] is described as follows: qHTS assay to identify small molecule agonists of the estrogen receptor beta (ER-beta) signaling pathway - cell viability counter screen (AID 1259380). Note: nearly all actives have a fitted effect of over 30% in size. Note: potency is the fitted concentration of half-maximal effect. An outline of the steps: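 ER-beta-UAS-bla HEK293T cells in medium with 2% charcoal-stripped FBS, pre-incubated 6 hr, then treated 16 hr at 37C. Cytotoxicity read in the same wells by CellTiter-Glo luminescence after 30 min at room temperature.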

The nature of experiment [4]: qHTS assay to identify small molecule antagonists of the estrogen receptor beta (ER-beta) signaling pathway - cell viability counter screen (AID 1259382).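 Note: HEK293T cells carrying ER-beta-UAS-bla reporter stimulated with estradiol; series mostly up to about 92 µM; nearly all actives have a fitted effect of over 55% in size.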 In a few lines: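 ER-beta-UAS-bla HEK293T cells in 2% charcoal-stripped FBS medium, treated with compound plus 1 nM 17-beta-estradiol for 16 h at 37C. Viability read by CellTiter-Glo luminescence after 30 min at room temperature in the same wells.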

Experiment [5] can be described thus: qHTS assay to identify small molecule agonists or antagonists of the thyroid stimulating hormone receptor (TSHR) signaling pathway - wild type cell line counter screen (AID 1259384; calls by dose curve). An outline of the steps:
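Counter screen in untransfected Hek293: compounds (15-point titration, triplicate) plus phosphodiesterase inhibitor Ro20-1724 added after 18 h plating; 30 min RT. Intracellular cAMP via competitive d2/cryptate immunoassay, 1 h incubation.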

In experiment [6] the target is Thyrotropin receptor (Homo sapiens) (UniProt P16473). The experiment can be described thus: qHTS assay to identify small molecule antagonists of the thyroid stimulating hormone receptor (TSHR) signaling pathway (AID 1259385; calls by dose curve; note: nearly all actives have a fitted effect of over 20% in size). In a few lines:
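Antagonist mode: compound-treated TSHR-expressing HEK293 cells were stimulated with 1.5 ng/mL TSH (final) in presence of Ro20-1724 for 30 min at RT. HTRF cAMP detection after 1 h; each compound tested at 15 concentrations, triplicate.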

Experiment [7] can be described thus: qHTS assay to identify small molecule agonists of the estrogen receptor alpha (ER-alpha) signaling pathway in the presence of an antagonist - cell viability counter screen (AID 1259386).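 Note: series mostly up to about 92 µM; cells exposed to compounds for 22 h at 37 °C before the viability read; nearly all actives have a fitted effect of over 30% in size.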 In a few lines: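 Cell viability in VM7Luc4E2 cells (endogenous full-length ER-alpha) measured by CellTiter-Fluor fluorescence in the same wells as the luciferase screen. Cells pre-cultured 5 days in charcoal-stripped serum, then treated 22 h with compounds at 15 concentrations plus 10.0nM ICI-182,780.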

Experiment [8] has as its target Progesterone receptor (Homo sapiens) (UniProt P06401). Kind of experiment: qHTS assay to identify small molecule agonists of the progesterone receptor (PR) signaling pathway (AID 1346784; calls by dose curve; note: nearly all actives have a fitted effect of over 30% in size). In a few lines:
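PR-UAS-bla HEK 293T cells carrying a UAS-driven beta-lactamase reporter were seeded in medium with 2% charcoal-stripped FBS, preincubated 6 hr at 37C, then exposed to compounds in DMSO for 16 hr; agonism was read by LiveBLAzer B/G FRET fluorescence.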

A short description of experiment [9]: qHTS assay to identify small molecule antagonists of the progesterone receptor (PR) signaling pathway - cell viability counter screen (AID 1346798). Note: series mostly up to about 92 µM; nearly all actives have a fitted effect of over 50% in size. In a few lines:
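PR-UAS-bla HEK293T cells in medium with 2% charcoal-stripped FBS were treated with compounds plus R5020 for 16 hr at 37C. Cell viability was then read by CellTiter-Glo luminescence after 30 min at room temperature in the same wells.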

The nature of experiment [10]: qHTS assay to identify small molecule antagonists of the TGF-beta/Smad signaling pathway - cell viability counter screen (AID 1346824). Note: nearly all actives have a fitted effect of over 50% in size. An outline of the steps:
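Cytotoxicity counter-screen run in the same wells as the beta-lactamase Smad reporter read: CellTiter-Glo luminescence after 30 min at room temperature. HEK 293T SBE-bla cells had 5 hr compound exposure at 37 C with TGF-beta1 (0.25 ng/mL stock).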

The nature of experiment [11]: qHTS assay to identify small molecule agonists of the TGF-beta/Smad signaling pathway - cell viability counter screen (AID 1346829). Note: top concentration of the series differs between compounds; nearly all actives have a fitted effect of over 45% in size. In a few lines: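 Cytotoxicity counter screen: CellTiter-Glo luminescence (30 min, room temperature) measured in the SBE-bla HEK 293T reporter wells after 5 hr compound treatment at 37 C and the 2 hr substrate step.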
Experiment [12] is described as follows: qHTS assay to identify small molecule agonists of the TGF-beta/Smad signaling pathway (AID 1346859; active = well fitted activation curve with a large enough effect in the signal ratio in the repeat runs, not every such curve was filed as active; the % refers to the signal ratio; note: series mostly up to about 77 µM). An outline of the steps:
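HEK 293T cells stably carrying a beta-lactamase reporter driven by the Smad binding element were seeded overnight, exposed to DMSO-dissolved compounds for 5 hr at 37 C, 5% CO2, then loaded with FRET substrate for 2 hr at room temperature.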

For experiment [13], the target named is Progesterone receptor (Homo sapiens) (UniProt P06401). Kind of experiment: qHTS assay to identify small molecule antagonists of the progesterone receptor (PR) signaling pathway (AID 1346795; active = well fitted inhibition curve with a large enough effect in the signal ratio in the repeat runs, not every such curve was filed as active; the % refers to the signal ratio; note: potency is the fitted concentration of half-maximal effect). In a few lines: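 PR-UAS-bla HEK293T cells carrying a UAS-driven beta-lactamase reporter were plated in medium with 2% charcoal-stripped FBS and rested 6 hr at 37C. Compounds were added with 1 nM R5020 (final) for 16 hr, then FRET substrate loaded 2 hr at room temperature.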

Experiment [14] can be described thus: qHTS assay to identify small molecule agonists of the progesterone receptor (PR) signaling pathway - cell viability counter screen (AID 1346799; calls by dose curve; note: nearly all actives have a fitted effect of over 45% in size). An outline of the steps:
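PR-UAS-bla HEK293T cells, 3,000 per well in medium with 2% charcoal-stripped FBS, were preincubated 6 hr at 37C, then exposed to compounds for 16 hr; viability was read as CellTiter-Glo luminescence after 30 min at room temperature.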

The target in experiment [15] is Thyrotropin-releasing hormone receptor (Homo sapiens) (UniProt P34981). Kind of experiment: qHTS assay to identify small molecule antagonists of the thyrotropin-releasing hormone receptor (TRHR) signaling pathway (AID 1346877; active = well fitted inhibition curve with a large enough effect in the repeat runs, not every such curve was filed as active; note: series mostly up to about 51 µM). In a few lines:
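TRHR-expressing HEK293 cells loaded with calcium dye for 2 h at 37 C; compounds pre-incubated 5 min at room temperature before TRH challenge at 1 nM final. Intracellular calcium fluorescence read kinetically for 3 min; 15 concentrations in triplicate.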

Experiment [16] shares this target. Kind of experiment: qHTS assay to identify small molecule agonists of the thyrotropin-releasing hormone receptor (TRHR) signaling pathway (AID 1346891; calls by dose curve; note: series mostly up to about 58 µM). An outline of the steps:
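TRHR-expressing HEK293 cells were plated 18 h at 37 °C/5% CO2, loaded with calcium dye 2 h at 37 °C, then given compound in DMSO; fluorescence was read kinetically for 3 min at 1 s intervals.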

For experiment [17], the target named is Estrogen receptor (Homo sapiens) (UniProt P03372). The experiment can be described thus: qHTS assay to identify small molecule agonists of the estrogen receptor alpha (ER-alpha) signaling pathway in the presence of an antagonist (AID 1259383; calls by dose curve; note: nearly all actives have a fitted effect of over 15% in size; note: potency is the fitted concentration of half-maximal effect; for activation: top concentration of the series differs between compounds). An outline of the steps: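 VM7Luc4E2 cells express endogenous full-length ER-alpha with an ERE-luciferase reporter and were hormone-deprived for 5 days. Compounds at 15 concentrations were added with 10.0nM ICI-182,780 for 22hr at 37C. Luminescence was read with ONE-Glo.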

Experiment [18] deals with Estrogen receptor beta (Homo sapiens) (UniProt Q92731). The experiment can be described thus: qHTS assay to identify small molecule antagonists of the estrogen receptor beta (ER-beta) signaling pathway (AID 1259378; active = well fitted inhibition curve with a large enough effect in the signal ratio in the repeat runs, not every such curve was filed as active; the % refers to the signal ratio; note: potency is the fitted concentration of half-maximal effect). In a few lines:
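Antagonist mode: compounds added to beta-lactamase reporter HEK293T ER-beta-UAS cells stimulated with E2 (1nM final), 16 hr at 37C. LiveBLAzer B/G FRET substrate, 2 hours room temperature, fluorescence read-out.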
% is set by controls: 0 for no effect and ±100 for the full control effect.

Sequence of Thyrotropin-releasing hormone receptor (Homo sapiens) (P34981 whole entry, looked up): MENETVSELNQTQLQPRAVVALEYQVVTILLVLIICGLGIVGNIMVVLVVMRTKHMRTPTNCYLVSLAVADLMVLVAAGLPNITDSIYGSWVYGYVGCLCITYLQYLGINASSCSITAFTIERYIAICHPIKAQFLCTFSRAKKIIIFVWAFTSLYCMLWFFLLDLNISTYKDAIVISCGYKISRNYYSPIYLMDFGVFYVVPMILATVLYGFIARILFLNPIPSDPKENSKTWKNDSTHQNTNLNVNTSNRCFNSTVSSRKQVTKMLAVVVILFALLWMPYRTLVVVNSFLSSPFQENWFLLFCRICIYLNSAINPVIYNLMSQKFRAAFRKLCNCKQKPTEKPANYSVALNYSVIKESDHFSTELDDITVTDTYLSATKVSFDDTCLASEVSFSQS
Sequence of Thyrotropin receptor (Homo sapiens) (P16473 whole entry, looked up): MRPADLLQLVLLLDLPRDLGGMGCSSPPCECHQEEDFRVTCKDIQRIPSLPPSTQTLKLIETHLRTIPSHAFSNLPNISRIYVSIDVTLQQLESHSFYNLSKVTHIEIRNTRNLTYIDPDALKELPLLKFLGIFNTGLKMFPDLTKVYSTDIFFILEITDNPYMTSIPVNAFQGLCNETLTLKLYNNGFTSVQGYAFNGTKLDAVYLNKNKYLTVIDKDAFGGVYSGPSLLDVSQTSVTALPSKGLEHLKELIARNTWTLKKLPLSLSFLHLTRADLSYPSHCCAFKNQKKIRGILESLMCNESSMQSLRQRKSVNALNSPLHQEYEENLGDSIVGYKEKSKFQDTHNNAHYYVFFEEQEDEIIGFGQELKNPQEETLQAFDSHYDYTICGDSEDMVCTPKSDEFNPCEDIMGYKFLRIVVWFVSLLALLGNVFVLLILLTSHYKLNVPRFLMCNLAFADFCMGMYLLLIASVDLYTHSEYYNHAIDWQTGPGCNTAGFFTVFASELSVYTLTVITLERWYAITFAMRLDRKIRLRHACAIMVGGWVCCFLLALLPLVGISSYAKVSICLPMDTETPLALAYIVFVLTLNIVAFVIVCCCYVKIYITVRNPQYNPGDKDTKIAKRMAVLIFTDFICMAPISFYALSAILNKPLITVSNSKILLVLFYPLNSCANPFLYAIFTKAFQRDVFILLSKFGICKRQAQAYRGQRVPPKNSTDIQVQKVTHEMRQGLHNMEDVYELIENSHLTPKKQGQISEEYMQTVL
Sequence of Estrogen receptor (Homo sapiens) (P03372 whole entry, looked up): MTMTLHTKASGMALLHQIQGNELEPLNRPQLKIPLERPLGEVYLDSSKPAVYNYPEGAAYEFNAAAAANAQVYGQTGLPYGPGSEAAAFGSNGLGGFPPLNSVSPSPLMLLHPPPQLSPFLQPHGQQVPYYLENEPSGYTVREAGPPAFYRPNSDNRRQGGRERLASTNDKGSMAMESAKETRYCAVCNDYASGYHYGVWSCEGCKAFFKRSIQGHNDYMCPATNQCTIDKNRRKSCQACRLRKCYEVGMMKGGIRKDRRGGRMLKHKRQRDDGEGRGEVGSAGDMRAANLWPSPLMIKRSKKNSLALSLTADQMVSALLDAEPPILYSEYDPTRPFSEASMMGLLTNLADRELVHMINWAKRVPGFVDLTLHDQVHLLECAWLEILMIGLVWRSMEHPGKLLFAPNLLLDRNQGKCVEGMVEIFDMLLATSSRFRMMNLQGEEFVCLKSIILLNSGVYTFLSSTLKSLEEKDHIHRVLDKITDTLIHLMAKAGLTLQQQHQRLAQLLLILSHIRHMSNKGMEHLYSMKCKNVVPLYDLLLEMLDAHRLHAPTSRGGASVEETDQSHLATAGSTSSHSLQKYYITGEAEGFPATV
Sequence of Progesterone receptor (Homo sapiens) (P06401 whole entry, looked up): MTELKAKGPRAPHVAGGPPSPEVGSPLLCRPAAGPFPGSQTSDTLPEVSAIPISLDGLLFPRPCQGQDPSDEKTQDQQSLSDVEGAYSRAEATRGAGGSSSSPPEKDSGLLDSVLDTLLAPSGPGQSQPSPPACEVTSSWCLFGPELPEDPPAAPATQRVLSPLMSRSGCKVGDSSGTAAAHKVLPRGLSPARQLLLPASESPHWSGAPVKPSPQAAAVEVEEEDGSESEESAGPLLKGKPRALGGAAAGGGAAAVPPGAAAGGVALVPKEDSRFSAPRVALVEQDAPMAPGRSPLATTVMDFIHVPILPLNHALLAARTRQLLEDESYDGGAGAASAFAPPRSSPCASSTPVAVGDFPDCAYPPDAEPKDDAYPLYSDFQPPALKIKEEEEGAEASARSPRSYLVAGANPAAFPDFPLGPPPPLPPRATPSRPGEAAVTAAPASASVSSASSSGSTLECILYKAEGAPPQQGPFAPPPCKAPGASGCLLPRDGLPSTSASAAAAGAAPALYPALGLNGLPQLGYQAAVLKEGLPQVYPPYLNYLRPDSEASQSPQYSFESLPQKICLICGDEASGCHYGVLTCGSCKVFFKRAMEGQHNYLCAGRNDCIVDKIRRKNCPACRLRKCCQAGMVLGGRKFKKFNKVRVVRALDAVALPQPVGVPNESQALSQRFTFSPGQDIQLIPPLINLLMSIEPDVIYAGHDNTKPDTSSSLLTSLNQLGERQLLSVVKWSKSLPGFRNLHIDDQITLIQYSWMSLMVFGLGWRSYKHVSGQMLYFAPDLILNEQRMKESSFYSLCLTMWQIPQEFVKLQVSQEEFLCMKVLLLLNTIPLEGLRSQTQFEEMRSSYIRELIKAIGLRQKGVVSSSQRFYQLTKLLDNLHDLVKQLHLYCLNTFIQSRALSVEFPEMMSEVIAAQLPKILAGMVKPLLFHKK
Sequence of Estrogen receptor beta (Homo sapiens) (Q92731 whole entry, looked up): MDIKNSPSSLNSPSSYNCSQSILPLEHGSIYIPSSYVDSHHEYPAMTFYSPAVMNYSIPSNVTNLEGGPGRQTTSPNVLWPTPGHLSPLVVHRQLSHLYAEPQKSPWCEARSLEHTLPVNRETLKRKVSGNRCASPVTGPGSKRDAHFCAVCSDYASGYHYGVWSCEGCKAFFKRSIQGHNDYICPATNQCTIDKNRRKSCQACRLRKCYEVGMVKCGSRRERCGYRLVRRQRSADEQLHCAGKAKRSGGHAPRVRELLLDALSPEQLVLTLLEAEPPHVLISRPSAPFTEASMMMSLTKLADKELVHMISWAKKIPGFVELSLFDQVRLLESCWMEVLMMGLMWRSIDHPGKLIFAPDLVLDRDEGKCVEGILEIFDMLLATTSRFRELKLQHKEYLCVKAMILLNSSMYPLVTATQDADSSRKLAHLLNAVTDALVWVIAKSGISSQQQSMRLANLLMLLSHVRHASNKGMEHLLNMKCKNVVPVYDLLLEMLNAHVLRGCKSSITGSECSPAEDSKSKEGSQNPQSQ

With `CC(=O)c1c(C)c([N+](=O)[O-])c(C(C)(C)C)c([N+](=O)[O-])c1C`, the Potency entry in [1], in experiment [2], in experiment [3], in experiment [4], in experiment [5] and in experiment [6] was “inactive” in each case. Moreover, the Potency entry in experiment [7], in experiment [9], in experiment [10] and in [11] was “inactive” each time. In addition, the result in experiment [8] and in [12] was inactive.

For `CCN(CCO)CCCC(C)Nc1ccnc2cc(Cl)ccc12` (stereo not given), the results for the activity change, negative = inhibition in experiment [1], in [6] and in experiment [13] were 5.56% [at 8.39 µM], -2.73% [at 8.39 µM] and 1.96% [at 8.39 µM], respectively. Besides, the activity change, negative = cytotoxicity in experiment [2] was -1.54% [at 8.39 µM]; in experiment [3] it was 3.81% [at 8.39 µM]; in experiment [4] it was -2.09% [at 8.39 µM]; in experiment [7], -3.53% [at 8.39 µM]; in [9], -13% [at 8.39 µM]; in [14], -10.8% [at 8.39 µM]. Besides, in [11], the activity change, negative = cytotoxicity was 2.66% [at 6.97 µM]. In [5], the cAMP activity change was -5.44% [at 8.39 µM, active compounds read high]. Further, the activation was -0.495% [at 8.39 µM] in [8], -1.21% [at 6.97 µM] in [12] and 0.0624% [at 5.23 µM] in [16]. Besides, the activity, negative = inhibition in experiment [15] was 0.0536% [at 4.65 µM].

For `C1=Cc2ccccc2C1`, the Potency result in experiment [1], in experiment [2], in [3], in experiment [4], in experiment [17] and in [7] was “inactive” in each case. The Potency entry in [13], in experiment [9], in experiment [14], in experiment [10], in experiment [11] and in experiment [16] was “inactive” in each case. In addition, the call in [8], in experiment [12] and in experiment [15] was inactive.

On to `CC(C)(C)C1CCCCC1O` (stereo not given), for which the Potency result in [1], in experiment [2], in [3], in experiment [4], in experiment [17] and in [5] was “inactive” in each case. The Potency result in experiment [6], in experiment [7], in experiment [13], in experiment [9], in experiment [14] and in experiment [10] was “inactive” throughout. The Potency result in [11] is “inactive”. The outcome in [8] and in experiment [12] was inactive.

With `CC(C(=O)O)c1ccc(-c2ccccc2)c(F)c1` (stereo not given), the Potency result in experiment [1], in [18], in experiment [2], in [3], in experiment [4] and in experiment [17] was “inactive” each time. In addition, the Potency result in [7], in experiment [10] and in experiment [11] was “inactive” throughout.

With `CC(=O)OCCc1ccccc1`, the Potency result in experiment [1], in [2], in experiment [3], in experiment [4], in [17] and in experiment [5] was “inactive” throughout. Further, the Potency entry in experiment [6], in [7], in [13], in experiment [9], in experiment [14] and in [10] was “inactive” throughout. Moreover, the Potency entry in experiment [11] and in [16] was “inactive” in each case. The call in experiment [8], in experiment [12] and in experiment [15] was inactive.

In the case of `CN(C)CCCOc1nn(Cc2ccccc2)c2ccccc12`, the Potency entry in experiment [1], in experiment [18], in experiment [2], in experiment [17], in experiment [5] and in experiment [6] was “inactive” each time. For the same compound, the Potency entry in experiment [7], in experiment [14], in experiment [10], in experiment [11] and in experiment [16] was “inactive” each time. The call in [8], in experiment [12] and in experiment [15] was inactive.

`C=CC(=O)OCCOC(=O)CCC(=O)O`: the Potency in [1] is 61.1 µM (active). In addition, the Potency result in [2], in experiment [3], in [4], in experiment [5], in experiment [6] and in experiment [7] was “inactive” in each case. Besides, the Potency entry in experiment [13], in [9], in experiment [14], in [10], in experiment [11] and in [16] was “inactive” in each case. In addition, the compound was called inactive in experiment [8], in experiment [12] and in experiment [15].

In the case of `CCCCCOC(=O)c1ccc(O)cc1`, the Potency was 39 µM (active) in [1]; 24.6 µM (active) in [18]; 55.1 µM (active) in experiment [3]; 31 µM (active) in experiment [17]; 27.6 µM (active) in experiment [13]. Further, the Potency result in experiment [2], in experiment [4], in [5], in experiment [6], in experiment [10] and in [11] was “inactive” each time. For the same compound, the outcome in experiment [12] was inactive.
